Compound activity deposited in PubChem BioAssay by several laboratories.
Only some compounds are listed: those with a hit (about 1.3% of all), similar ones and a draw of the others.
PLAP activator: activators of human placental alkaline phosphatase; activation fold at 20 µM; P05187; hit rate 1.2% among 96,000; purified PLAP enzyme, luminescent substrate read-out; hits give high values; in the data active means activation fold above about 2
TNAP act DEA: activates human TNAP at intermediate phosphate acceptor concentration. P05186. purified TNAP, CDP-star luminescence, 100 mM DEA, 30 min; hits give high values; scale: 0 levamisole-inhibited, 1 vehicle-only enzyme. activation factor at 20 µM. 64,000 tested, under 10 active;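 active means activation factor of at least 2 at 20 µM, relative to controls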
Target sequence (P05186 whole entry, looked up): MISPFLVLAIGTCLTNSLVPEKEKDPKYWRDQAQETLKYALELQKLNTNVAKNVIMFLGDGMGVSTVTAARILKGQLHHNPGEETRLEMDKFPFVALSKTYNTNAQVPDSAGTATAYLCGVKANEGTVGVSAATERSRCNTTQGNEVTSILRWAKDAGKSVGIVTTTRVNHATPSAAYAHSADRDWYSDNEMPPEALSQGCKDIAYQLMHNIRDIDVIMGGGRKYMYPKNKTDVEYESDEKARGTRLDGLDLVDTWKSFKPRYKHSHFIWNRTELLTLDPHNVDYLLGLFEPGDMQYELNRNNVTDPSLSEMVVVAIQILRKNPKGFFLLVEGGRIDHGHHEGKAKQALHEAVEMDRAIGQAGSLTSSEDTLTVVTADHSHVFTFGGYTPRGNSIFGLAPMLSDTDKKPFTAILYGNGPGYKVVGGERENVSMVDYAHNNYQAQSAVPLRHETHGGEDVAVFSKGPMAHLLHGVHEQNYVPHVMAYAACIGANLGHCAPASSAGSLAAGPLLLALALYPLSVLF
E coli WT exp: E. coli BW25113 growth inhibition, expanded screen; OD600 absorbance; growth inhibition, % at 100 µM; hit rate 0.15% among 98,000;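 active means growth inhibition above about 50% at one test dose, limit read from the data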;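 further: growth measured after 20 h incubation at 37 °C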
HePTP inh: inhibitors of human HePTP phosphatase; recombinant HePTP phosphatase activity, OD absorbance; inhibition, % at 20 µM; hit rate 0.64% among 110,000; in the data active means inhibition above about 50%;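 further: plate controls were vehicle for no effect and reference inhibitor for full effect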
Numbers without * were called inactive; . = no result given; ! = not active in a repeat.

SMILES	PLAP activator	TNAP act DEA	E coli WT exp	HePTP inh
COC(=O)c1sc2nc(CSc3nc4ccc(C)cc4[nH]3)[nH]c(=O)c2c1C	2*	.	1	.
Cc1cccc(NC(=O)c2cc(NC(=O)c3ccco3)ccc2Cl)n1	1	0.9	-14	3
CCCCCN(C(=O)CN(C)Cc1ccc(OC)cc1OC)c1c(N)n(CCCC)c(=O)[nH]c1=O	2.4*	.	6	.
O=C(NCC(c1cccnc1)N1CCN(c2ccccc2F)CC1)c1ccco1 (configuration not stated)	0.9	.	-7	.
CCOc1ccc(/C=N\NC(=O)c2cncc(Br)c2)cc1	.	.	.	-16
CC(NC(=O)c1cc2c(s1)CCCC2)C(C)(C)C (configuration not stated)	0.7	.	7	.
Cc1ccc2c(c1)-c1cc(C)nn1C(c1ccc3c(c1)OCO3)N2 (configuration not stated)	1.3	0.7	-4	2
COc1ccc(N/C(=N\c2nc(C)cc(C)n2)NC(C)=O)cc1OC	1.2	0.9	-2	12
O=C1C(Cl)=C/C(=N\S(=O)(=O)c2ccc(Cl)cc2)C(Cl)=C1Cl	.	.	.	5
Cc1nnc(NC(=O)c2ccc(C)c(S(=O)(=O)N3CCOCC3)c2)s1	1.1	.	7	.
Cc1cc(C)cc(NC2=NC3(CCCCC3)N=C(N)N2)c1	2.7*	1.2	6	12
O=C(NC(c1ccccc1)c1ccc2cccnc2c1O)c1ccccc1 (configuration not stated)	.	.	.	3
C=C(C)COc1ccc(-c2[nH]ncc2Oc2ccccc2OC)c(O)c1	2*	1.2	17	-7
CC(C)(C)c1ccc(CSc2nc3ccccc3c(=O)[nH]2)cc1	.	.	.	69*
Cc1ccc(CSCCNC(=O)c2ccc(OC3CSC3)cc2)cc1	.	.	.	-3
CCc1cccc(NC(=O)c2cnccn2)c1	.	.	.	-10
Cc1ccc(S(=O)(=O)NNc2ccccc2)cc1	0.8	.	-1	.
CCOc1ccc(S(=O)(=O)NCc2ccccc2Cl)c2ccccc12	.	.	.	1
CCOc1ccc(/C=N\NC(=O)c2ccc(Br)cc2)c(O)c1	.	.	.	102*
COc1cccc(N2CCN(CC(=O)Nc3nnc(-c4ccccc4)s3)CC2)c1	2*	1	-13	5
Cc1cc(N2CCOCC2)c2c(N)c(Br)cc(C)c2n1	2*	0.9	-9	4
CCn1nc(C)c(Cc2c(C)nn(CC)c2C)c1C	.	.	.	104*
CC12CCC(C(=O)N3CCCCC3)(CC1=O)C2(C)C (configuration not stated)	1.3	0.9	0	2
COc1ccc(-c2cc(-c3ccc(OC)c(OC)c3)n[nH]2)c(O)c1	2.2*	.	11	-4
CCOC(=O)c1c(-c2ccc(OC)cc2)csc1NC(=O)C1CC=CCC1C(=O)O (configuration not stated)	.	.	.	105*
SMILES	PLAP activator	TNAP act DEA	E coli WT exp	HePTP inh
Nc1sc2c(c1C(=O)NC1CCS(=O)(=O)C1)CCC2 (configuration not stated)	2.3*	1	-1	-5
CCCc1cc(Nc2cccc(OCC)c2)n2ncnc2n1	2*	1	-2	2
Cc1cc(SCC(=O)N/N=C/c2ccc(O)c(O)c2O)c(C)cc1Br	2.2*	.	31	.
CCCOc1ccccc1N/C(=N/c1nc(C)cc(C)n1)NC(=O)COc1ccc(OC)cc1	2.4*	.	-18	.
CC(C)(C)c1ccc(S(=O)(=O)NNc2ccccc2)cc1	.	.	.	101*
CNC(=S)N1CCN(c2c(F)cc3c(=O)c(C(=O)O)cn(C4CC4)c3c2OC)CC1C (configuration not stated)	1	.	100*	.
Cc1ccccc1NC(=O)c1cnccn1	.	.	.	11
Oc1c(C(Nc2ccccn2)c2ccccn2)ccc2cccnc12 (configuration not stated)	.	1.2	54*	9
N/C(=N\c1nc(C(F)(F)F)cc(=O)[nH]1)Nc1ccc(I)cc1	.	.	.	0
COc1ccccc1NC(=S)NNC(=O)c1nn(C)cc1Cl	1.9	.	13	.
Cc1ccc(C2C3=C(CC(C)(C)CC3=O)Nc3n[nH]c(C)c32)cc1 (configuration not stated)	2*	1.1	3	-3
CCCc1cc(C(=O)OC)c(NC(=O)OCC)s1	1.1	0.9	0	2
Cc1cc(C)c(NC(=O)c2ccc(CN3CCc4ccccc4C3)cc2)c(C)c1	2.3*	.	-6	.
COc1cccc(CNc2cc(CSc3ccc(Cl)cc3)nc(C)n2)c1	2*	.	-6	.
CCOC(=O)N1CCN(S(=O)(=O)c2cc(Cl)ccc2Cl)CC1	.	0.9	4	13
COc1cc(NC(=O)c2cc3n(n2)C(C(F)(F)F)CC(c2ccc(Br)cc2)N3)cc([N+](=O)[O-])c1 (configuration not stated)	.	.	.	-4
